Hits are enriched below; roughly 3.9% of the tested compounds scored in any of these assays.
NTR1 agonist: agonists of human NTR1, primary screen, imaging, U2OS cells, beta-arrestin-GFP, high content; Neurotensin receptor type 1 (Homo sapiens), P30989; NTR1-U2OS beta-arrestin-GFP spot imaging, agonist mode; activation, % at 20 µM; 330,000 tested, 0.17% active;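 active = activation at or above 40% of the spot to cytoplasm intensity ratio, with at least 20 cells analyzed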;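 note: 0% = DMSO without peptide and 100% = 100 nM NTR1 peptide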
Target sequence (P30989 whole entry, looked up): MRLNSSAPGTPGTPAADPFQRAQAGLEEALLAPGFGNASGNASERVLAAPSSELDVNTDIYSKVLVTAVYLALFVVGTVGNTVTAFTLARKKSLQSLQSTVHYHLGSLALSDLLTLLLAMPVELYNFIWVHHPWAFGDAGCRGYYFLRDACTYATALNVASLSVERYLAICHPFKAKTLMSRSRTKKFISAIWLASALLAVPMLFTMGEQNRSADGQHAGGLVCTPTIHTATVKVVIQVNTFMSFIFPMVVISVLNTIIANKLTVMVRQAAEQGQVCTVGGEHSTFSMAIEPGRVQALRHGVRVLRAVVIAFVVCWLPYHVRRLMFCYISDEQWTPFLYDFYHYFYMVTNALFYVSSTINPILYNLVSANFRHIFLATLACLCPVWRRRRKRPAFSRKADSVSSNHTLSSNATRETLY
H9c2 protect: cardioprotection against H2O2-induced cell death, primary screen, uHTS, H9c2 cells, ATPLite luminescence; H9c2 cardiomyocytes, H2O2 injury protection, 2 h; protection from H2O2 cell death, % at 20 µM; 360,000 tested, 0.63% active; AID 588492, 2011;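 active = compounds giving at least 50% protection of heart cells from peroxide-induced death in the single-dose screen, raw or plate-pattern-corrected value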;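 note: 0% = DMSO wells with peroxide and 100% = DMSO wells without peroxide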
SUMO HTRF inh: inhibitors of in vitro SUMOylation cascade, primary screen, biochemical, HTRF, uHTS; 290,000 tested, 0.36% active; SUMO-conjugating enzyme UBC9 (Homo sapiens), P63279; HTRF SUMOylation assay, SAE1/SAE2 + UBC9; AID 2006, 2009; inhibition, % at 35 µM; in the data active = inhibition above about 50%, passing the limit was not always enough
Target sequence (P63279 whole entry, looked up): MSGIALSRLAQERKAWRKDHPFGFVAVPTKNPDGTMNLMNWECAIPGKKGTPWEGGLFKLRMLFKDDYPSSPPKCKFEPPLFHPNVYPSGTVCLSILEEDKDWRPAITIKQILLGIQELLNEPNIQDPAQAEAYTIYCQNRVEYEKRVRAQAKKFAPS
ALR H2O2 inh: inhibitors of human ALR sulfhydryl oxidase, primary screen, biochemical, H2O2 detection, HRP-luminol luminescence, single point; FAD-linked sulfhydryl oxidase ALR (Homo sapiens), P55789; purified ALR, DTT oxidation; 290,000 tested, 3.8% active; inhibition, % (test concentration not listed);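 active = mean replicate inhibition above about 79%, with every replicate also reaching it, limit read from the data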
* marks the source's active call; other numbers are inactive results; . = no result given.

SMILES	NTR1 agonist	H9c2 protect	SUMO HTRF inh	ALR H2O2 inh
CC(C)CN(C(=O)CSc1nnc(-c2ccco2)o1)c1c(N)n(Cc2ccccc2)c(=O)[nH]c1=O	-2	5	0	-9
COc1ccc(/C=N/Nc2nc(Nc3ccccc3)nc(N3CCCCC3)n2)cc1OC	10	13	-12	98*
COc1ccc2cc3cc(C(=O)NCCc4ccc(OC)c(OC)c4)oc3nc2c1	8	87*	13	-6
CC(=O)NNC(=O)CSc1nnc(-c2ccccc2)c(-c2ccccc2)n1	0	1	9	83*
COc1cc([N+](=O)[O-])ccc1-c1ccc(C(=O)Nc2ccc(NC(C)=O)cc2)o1	.	6	16	98*
COCc1cc(C)nc(SCC(=O)c2ccc(O)c(O)c2)c1C#N	3	76*	-3	37
CCOc1cccc(/C=C(/C#N)c2nc3ccccc3[nH]2)c1OCC(=O)O	2	-5	15	98*
CN(C)CCCNC(=S)N1CCn2c(nc3ccccc32)C1	0	1	-3	-22
O=C(c1c(Cl)cccc1Cl)N1CCCCCC1	0	-4	20	3
Clc1ccccc1N/N=C/c1ccc2c(c1)OCO2	2	-6	-4	99*
Cc1ccc(C(=O)OCC(=O)Nc2ncc(Cl)cc2Cl)cc1NC(=O)c1ccco1	2	3	6	7
CC[C@@H](C(=O)[C@@H](C)[C@@H](O)[C@H](C)[C@@H]1O[C@@H]([C@@H](CC)C(=O)O)CC[C@@H]1C)[C@H]1O[C@]2(C=C[C@@H](O)[C@]3(CC[C@@](C)([C@H]4CC[C@](O)(CC)[C@H](C)O4)O3)O2)[C@H](C)C[C@@H]1C	.	-36	.	.
CC1=NN(c2ccc(C)c(C)c2)C(=O)/C1=C/c1ccc2c(c1)n(C)c(=O)n2C	3	9	85*	-13
CCn1c(CNc2nc3ccccc3n2C(C)C)nc2ccccc21	1	8	-14	98*
Cn1ccnc1SCC(=O)Nc1ccc(F)c([N+](=O)[O-])c1	2	7	-10	-11
Nc1cc(-c2ccc(Cl)cc2)nn1S(=O)(=O)c1cccc2nsnc12	0	-22	2	-4
COCCCNC(=O)CC(NS(=O)(=O)c1ccc(C)cc1)c1ccc(OC)cc1 (stereo not given)	-1	3	1	-3
Cc1sc2nc(C3CC3)nc(SCC(=O)N3c4ccccc4CC3C)c2c1C (stereo not given)	11	3	1	-17
CCOC(=O)C1=C(N)OC2=C(C(=O)CCC2)C1c1ccccc1OCC (stereo not given)	0	10	13	78*
CCN(CC)c1nc2ccccc2n2cnnc12	1	1	1	-9
Cc1ccccc1-n1c(SCC(=O)Nc2c(C)cccc2C)nc(O)cc1=O	1	1	-4	-9
CCOC(=O)c1c(C)[nH]c2ccc(O)cc12	-2	-12	5	34
COc1ccc2c(c1)C(=O)[C@@H](O)[C@H](c1ccc(OC)c(Br)c1)O2	0	52*	3	-2
CC(C)CN=Cc1c(O)c([N+](=O)[O-])cc2oc3c(c12)CCCC3	14	95*	20	-10
O=C(Nc1cccnc1)C1(c2ccccc2)CCCC1	-1	-6	8	-6
SMILES	NTR1 agonist	H9c2 protect	SUMO HTRF inh	ALR H2O2 inh
Cc1ccc(/C=C/c2ccc(=O)n(Cc3ccc(Cl)cc3Cl)n2)cc1	1	-24	-22	1
Cc1cc(C(=O)Nc2ccc(S(=O)(=O)Nc3onc(C)c3C)cc2)cs1	-1	9	11	97*
O=C(CSc1nccn(-c2cccc(F)c2)c1=O)Nc1ccc(Cl)cc1F	0	-4	16	99*
O=C(CSc1ccsc1[N+](=O)[O-])NCCc1ccccc1	-2	-2	3	.
Fc1cccc2sc(Nc3nc4ccccc4s3)nc12	9	-13	-39	-6
COc1cc(CC2COC(c3ccc(O)c(OC)c3)C2COC(C)=O)ccc1O (stereo not given)	-1	-1	40	82*
COc1ccc(N2CCN(C(=O)CN(CCc3ccccc3)S(C)(=O)=O)CC2)cc1	2	-4	-11	88*
Cc1cc(C(=O)Nc2ccc(S(=O)(=O)Nc3onc(C)c3C)cc2)c(C)o1	1	0	0	84*
Cc1ccc(NC2CCCN(C(=O)c3cccs3)C2)cc1C (stereo not given)	0	-2	5	99*
Cc1ccc(C)c(NC(=O)COc2coc(CN3CCc4ccccc4C3)cc2=O)c1	14	-8	.	-2
CCOc1ccc(NC(=O)C(C)SC(N)=O)cc1 (stereo not given)	1	5	0	99*
CCOc1ccc(-n2c(O)c(/C=N/NC(=O)C3COc4ccccc4O3)c3ccccc3c2=O)cc1 (stereo not given)	2	56*	10	.
Cc1ccc(C)c(C(=O)NC2CC(C)(C)NC(C)(C)C2)c1	-2	-1	-21	.
CC(=O)N1CCN(Cc2nc3cc(NC(=O)NC4CCCCC4)ccc3n2C)CC1	1	1	28	-12
COc1ccc(N2CCN(C(CNC(=O)C(=O)NCCCn3ccnc3)c3ccco3)CC2)cc1 (stereo not given)	-1	-2	16	83*
COc1ccc(C(C(=O)NCc2ccccc2)N(Cc2ccco2)C(=O)c2snc(C(N)=O)c2N)cc1 (stereo not given)	3	80*	-19	4
CCCOc1ccc(NC(=O)CC2C(=O)Nc3ccccc3N2CC(=O)N2CCCC2)cc1 (stereo not given)	1	8	.	38
O=C(CN1CCCc2ccccc21)N/N=C/c1ccc(O)cc1O	-3	52*	-18	98*
COc1cccc(NC(=O)CN(C)C(=O)Cn2[nH]c(=O)c3ccccc3c2=O)c1	0	40	.	-4
COCCn1c(SCC(=O)Nc2cc(C)on2)nc2c(c1=O)SCC2	0	5	9	-4
COC(=O)c1cc(NC(=O)CSc2nc(C)cc(=O)[nH]2)cc(C(=O)OC)c1	0	2	9	60
O=C(Nc1ccccc1)c1nc[nH]c1C(=O)NCCCCNC(=O)c1[nH]cnc1C(=O)Nc1ccccc1	7	81*	.	1
COc1ccc2c(c1OC)CCC2=O	-1	-4	11	-6
CC(C)CN1C(=O)/C(=C/c2cccs2)NC1=S	4	-4	5	99*
O=C(O)/C=C\C(=O)Nc1ccc(N2CCN(c3cccc(Cl)c3)CC2)cc1	1	3	9	99*
CCn1c(N)c(C(N)=O)sc1=S	1	-13	14	98*
COc1ccc(-c2cn[nH]c2-c2ccc(OCc3ccc(F)cc3)cc2O)cc1OC	15	-8	-30	.

Bioassay records: PubChem, several laboratories
